Results as given in PubChem BioAssay (Tox21).
Results filed as inconclusive are left out. The source made the active and inactive calls. Unless noted, calls follow the shape of the dose curve; as a rule, active = well fitted curve in the direction sought with a large enough effect in the repeat runs; inconclusive = weak or mixed curves; inactive = no such curve, though single readings can be large; an effect the other way counts as inactive or inconclusive.

How the values were obtained:
[1] = qHTS assay to identify small molecule antagonists of the androgen receptor (AR) signaling pathway using the MDA cell line in the presence of 0.5 nM R1881 - cell viability counter screen (AID 1259242); also: nearly all actives have a fitted effect of over 45% in size; also: potency is read from the fitted curve at half-maximal effect
Outline: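 Cells seeded at 3,000/well and allowed 5 hr at 37C, 0% CO2 before compound transfer and R1881 (0.5 nM final) addition; 16 hr later, live-cell protease fluorescence indicated cytotoxicity.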

[2] = biological target: Estrogen receptor (Homo sapiens) (UniProt P03372); test: qHTS assay to identify small molecule antagonists of the estrogen receptor alpha (ER-alpha) signaling pathway using the BG1 cell line in the presence of 0.1 nM 17-beta-estradiol (AID 1259244); also: nearly all actives have a fitted effect of over 50% in size; also: potency is read from the fitted curve at half-maximal effect
Outline: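 Luciferase signal from VM7Luc4E2 ERE-reporter cells, co-dosed with test compound and 0.1 nM final 17beta-estradiol for 22 h, read with ONE-Glo.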

[3] = qHTS assay to identify small molecule phospholipidosis (PLD) inducers (AID 1259344; active = well fitted curve in the direction sought with a large enough effect; an effect the other way counts as inactive or inconclusive)
Outline: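 Accumulated phospholipid, stained red by LipidTOX during 24 h compound treatment of HepG2 cells at 37 C, is quantified from images as pit number and intensity, normalised per cell using Hoechst-stained nuclei.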

[4] = qHTS assay to identify small molecule HDAC inhibitors (AID 1259364); also: potency is read from the fitted curve at half-maximal effect;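 also: wild-type HCT-116 cells with endogenous class I/II HDAC activity; nearly all actives have a fitted effect of over 45% in size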
Outline: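 HCT-116 wt cells, 1,500/well, overnight attach. Compounds (DMSO) 2 h, 37 °C. HDAC-Glo I/II, 30 min RT. Luminescence.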

[5] = qHTS assay to identify small molecule HDAC inhibitors - cell viability counter screen (AID 1259365); also: series mostly up to about 92 µM; nearly all actives have a fitted effect of over 50% in size
Outline: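 Luminescence from CellTiter-Glo, developed 30min at room temperature, reports viability of wild-type HCT-116 cells treated 2hr with compounds at 37 C and 5% CO2 after overnight plating.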

[6] = qHTS assay to identify small molecule agonists of the sonic hedgehog signaling (Shh) pathway - cell viability counter screen (AID 1259366); also: nearly all actives have a fitted effect of over 50% in size; also: potency is read from the fitted curve at half-maximal effect
Outline: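 Cytotoxicity counter screen run in the same wells as the Shh reporter assay. NIH/3T3 cells carrying a Gli1 response element–driven luciferase were treated with DMSO-dissolved compounds for 24hr, and live-cell protease activity was measured with CellTiter-Fluor.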

[7] = biological target: Estrogen receptor beta (Homo sapiens) (UniProt Q92731); test: qHTS assay to identify small molecule agonists of the estrogen receptor beta (ER-beta) signaling pathway (AID 1259377; active = well fitted activation curve with a large enough effect in the signal ratio in the repeat runs, not every such curve was filed as active; the % refers to the signal ratio)
Outline: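 HEK293T ER-beta-UAS-bla; 2% charcoal-stripped FBS; cells pre-incubated 6 hr, compound 16 hr, 37C/5% CO2; LiveBLAzer B/G FRET substrate 2 h RT; fluorescence intensity read.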

[8] = biological target: Estrogen receptor beta (Homo sapiens) (UniProt Q92731); test: qHTS assay to identify small molecule antagonists of the estrogen receptor beta (ER-beta) signaling pathway (AID 1259378; active = well fitted inhibition curve with a large enough effect in the signal ratio in the repeat runs, not every such curve was filed as active; the % refers to the signal ratio; also: potency is read from the fitted curve at half-maximal effect)
Outline: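 Antagonist mode: compounds added to beta-lactamase reporter HEK293T ER-beta-UAS cells stimulated with E2 (1nM final), 16 hr at 37C. LiveBLAzer B/G FRET substrate, 2 hours room temperature, fluorescence read-out.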

[9] = qHTS assay to identify small molecule agonists of the androgen receptor (AR) signaling pathway in the presence of an antagonist - cell viability counter screen (AID 1259379);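 also: MDA-kb2 human breast cancer cells carrying an MMTV luciferase reporter; series mostly up to about 92 µM; nearly all actives have a fitted effect of over 25% in size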
Outline: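 Each compound was tested at 15 concentrations on MDA-kb2 cells in the presence of 3.0uM nilutamide. Viability was measured by CellTiter-Fluor fluorescence after a 16 hr incubation at 37C in a CO2-free atmosphere.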

[10] = qHTS assay to identify small molecule antagonists of the estrogen receptor beta (ER-beta) signaling pathway - cell viability counter screen (AID 1259382); also: nearly all actives have a fitted effect of over 55% in size; also: potency is read from the fitted curve at half-maximal effect
Outline: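 CellTiter-Glo ATP luminescence measured after the LiveBLAzer read in the same wells; ER-beta-UAS-bla HEK293T cells, 16 hr compound treatment with 1nM 17-beta-estradiol agonist at 37C, 5% CO2.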

[11] = biological target: Estrogen receptor (Homo sapiens) (UniProt P03372); test: qHTS assay to identify small molecule agonists of the estrogen receptor alpha (ER-alpha) signaling pathway in the presence of an antagonist (AID 1259383; calls by dose curve; also: top concentration of the series differs between compounds; nearly all actives have a fitted effect of over 15% in size)
Outline: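 Luminescent ERE-luciferase reporter, VM7Luc4E2 cells (endogenous ER-alpha); 10.0nM ICI-182,780 final; 15-point compound titration; 22hr at 37C; ONE-Glo, 30min RT.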

[12] = qHTS assay to identify small molecule agonists or antagonists of the thyroid stimulating hormone receptor (TSHR) signaling pathway - wild type cell line counter screen (AID 1259384; calls by dose curve)
Outline: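 Counter screen in untransfected Hek293: compounds (15-point titration, triplicate) plus phosphodiesterase inhibitor Ro20-1724 added after 18 h plating; 30 min RT. Intracellular cAMP via competitive d2/cryptate immunoassay, 1 h incubation.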

[13] = biological target: Thyrotropin receptor (Homo sapiens) (UniProt P16473); test: qHTS assay to identify small molecule antagonists of the thyroid stimulating hormone receptor (TSHR) signaling pathway (AID 1259385; calls by dose curve; also: nearly all actives have a fitted effect of over 20% in size; also: potency is read from the fitted curve at half-maximal effect)
Outline: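 Antagonist mode: compound-treated TSHR-expressing HEK293 cells were stimulated with 1.5 ng/mL TSH (final) in presence of Ro20-1724 for 30 min at RT. HTRF cAMP detection after 1 h; each compound tested at 15 concentrations, triplicate.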

[14] = qHTS assay to identify small molecule agonists of the sonic hedgehog signaling (Shh) pathway (AID 1259368; calls by dose curve;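 also: NIH/3T3-derived 3T3Gli1-Luc cells carrying a stable Gli1-driven firefly luciferase reporter; series mostly up to about 92 µM; nearly all actives have a fitted effect of over 15% in size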)
Outline: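 Following a 24 hr incubation with DMSO-dissolved compounds at 37 C, 5% CO2, Gli1-Luc NIH/3T3-derived cells received luciferase reagent for 30 min at room temperature prior to luminescence measurement.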

[15] = qHTS assay to identify small molecule agonists of the estrogen receptor beta (ER-beta) signaling pathway - cell viability counter screen (AID 1259380); also: nearly all actives have a fitted effect of over 30% in size; also: potency is read from the fitted curve at half-maximal effect
Outline: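 Compounds dissolved in DMSO were pin-transferred onto ER-beta-UAS-bla HEK293T cells that had settled 6 hr, and exposure ran 16 hr at 37C. Following the reporter read, CellTiter-Glo luminescence after 30 min at room temperature indicated cytotoxicity.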

[16] = qHTS assay to identify small molecule agonists of the estrogen receptor alpha (ER-alpha) signaling pathway in the presence of an antagonist - cell viability counter screen (AID 1259386);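 also: cells exposed to compounds for 22 h at 37 °C before the viability read; nearly all actives have a fitted effect of over 30% in size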; also: potency is read from the fitted curve at half-maximal effect
Outline: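 Using estrogen-depleted VM7Luc4E2 cells, the 15-concentration compound series was applied together with 10.0nM ICI-182,780 and incubated 22hr at 37C/5% CO2. Cell viability was then scored by CellTiter-Fluor.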

[17] = qHTS assay to identify small molecule antagonists of the sonic hedgehog signaling (Shh) pathway - cell viability counter screen (AID 1259367); also: nearly all actives have a fitted effect of over 55% in size; also: potency is read from the fitted curve at half-maximal effect
Outline: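 CellTiter-Fluor signal in conditioned medium-stimulated 3T3 Gli1-Luc cells, 23 hr compound exposure, 37C.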

[18] = qHTS assay to identify small molecule antagonists of the sonic hedgehog signaling (Shh) pathway (AID 1259369; calls by dose curve; also: nearly all actives have a fitted effect of over 45% in size; also: potency is read from the fitted curve at half-maximal effect)
Outline: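 Read-out is luminescence from a firefly luciferase gene controlled by the Gli1 response element, in 3T3Gli1-Luc cells pre-incubated 4hr then exposed to compounds and conditioned medium for 24hr.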

[19] = biological target: Androgen receptor (Homo sapiens) (UniProt P10275); test: qHTS assay to identify small molecule agonists of the androgen receptor (AR) signaling pathway in the presence of an antagonist (AID 1259381; calls by dose curve; also: nearly all actives have a fitted effect of over 15% in size; also: potency is read from the fitted curve at half-maximal effect)
Outline: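 Plated MDA-kb2 cells (3,000/well) were pre-incubated 5hr, given nilutamide (3.0uM final) or buffer, then dosed with compounds in DMSO at 15 concentrations. Luciferase activity was quantified by luminescence after 16hr at 37C.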

[20] = biological target: Androgen receptor (Homo sapiens) (UniProt P10275); test: qHTS assay to identify small molecule antagonists of the androgen receptor (AR) signaling pathway using the MDA cell line in the presence of 0.5 nM R1881 (AID 1259243); also: nearly all actives have a fitted effect of over 50% in size; also: potency is read from the fitted curve at half-maximal effect
Outline: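 Luminescence from an AR/GR-responsive MMTV-luciferase construct in MDA-kb2 breast carcinoma cells, read 30 min after ONE-Glo, following 16 hr co-treatment with compounds and 0.5 nM R1881.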
% is scaled to controls: 0 for no effect and ±100 for the full control effect.

Chain of Thyrotropin receptor (Homo sapiens) (P16473 whole entry, looked up): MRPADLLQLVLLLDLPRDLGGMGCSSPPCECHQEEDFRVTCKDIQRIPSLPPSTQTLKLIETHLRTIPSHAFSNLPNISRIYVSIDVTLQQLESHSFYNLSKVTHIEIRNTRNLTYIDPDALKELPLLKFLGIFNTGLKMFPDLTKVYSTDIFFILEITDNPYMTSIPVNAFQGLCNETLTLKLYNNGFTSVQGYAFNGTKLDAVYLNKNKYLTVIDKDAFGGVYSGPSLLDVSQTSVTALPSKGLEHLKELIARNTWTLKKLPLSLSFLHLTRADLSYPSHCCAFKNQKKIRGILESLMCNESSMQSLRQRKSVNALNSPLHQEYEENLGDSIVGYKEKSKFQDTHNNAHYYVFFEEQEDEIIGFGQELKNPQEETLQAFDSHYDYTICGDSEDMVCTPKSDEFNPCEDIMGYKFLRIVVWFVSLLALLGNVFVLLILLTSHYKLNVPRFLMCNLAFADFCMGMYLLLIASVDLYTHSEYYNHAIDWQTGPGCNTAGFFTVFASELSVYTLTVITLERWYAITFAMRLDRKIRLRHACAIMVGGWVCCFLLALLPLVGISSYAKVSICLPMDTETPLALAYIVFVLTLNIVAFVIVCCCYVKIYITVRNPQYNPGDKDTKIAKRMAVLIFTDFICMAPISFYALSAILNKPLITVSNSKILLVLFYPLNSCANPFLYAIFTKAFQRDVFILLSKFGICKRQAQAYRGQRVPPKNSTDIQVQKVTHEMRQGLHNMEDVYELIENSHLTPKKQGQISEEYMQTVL
Chain of Estrogen receptor beta (Homo sapiens) (Q92731 whole entry, looked up): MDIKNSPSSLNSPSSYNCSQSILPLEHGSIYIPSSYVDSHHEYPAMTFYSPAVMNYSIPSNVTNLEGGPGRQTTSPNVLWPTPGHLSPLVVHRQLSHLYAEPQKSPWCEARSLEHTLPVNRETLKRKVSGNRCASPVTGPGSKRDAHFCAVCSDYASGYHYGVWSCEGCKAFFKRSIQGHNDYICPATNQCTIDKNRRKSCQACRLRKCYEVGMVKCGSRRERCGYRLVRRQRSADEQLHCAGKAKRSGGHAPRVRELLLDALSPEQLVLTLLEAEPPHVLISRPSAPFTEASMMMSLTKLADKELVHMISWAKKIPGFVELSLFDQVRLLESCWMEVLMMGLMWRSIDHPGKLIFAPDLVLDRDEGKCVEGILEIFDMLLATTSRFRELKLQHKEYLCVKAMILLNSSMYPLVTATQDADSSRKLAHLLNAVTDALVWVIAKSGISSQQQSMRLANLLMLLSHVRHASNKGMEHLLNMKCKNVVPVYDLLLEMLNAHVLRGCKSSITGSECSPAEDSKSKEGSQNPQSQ
Chain of Estrogen receptor (Homo sapiens) (P03372 whole entry, looked up): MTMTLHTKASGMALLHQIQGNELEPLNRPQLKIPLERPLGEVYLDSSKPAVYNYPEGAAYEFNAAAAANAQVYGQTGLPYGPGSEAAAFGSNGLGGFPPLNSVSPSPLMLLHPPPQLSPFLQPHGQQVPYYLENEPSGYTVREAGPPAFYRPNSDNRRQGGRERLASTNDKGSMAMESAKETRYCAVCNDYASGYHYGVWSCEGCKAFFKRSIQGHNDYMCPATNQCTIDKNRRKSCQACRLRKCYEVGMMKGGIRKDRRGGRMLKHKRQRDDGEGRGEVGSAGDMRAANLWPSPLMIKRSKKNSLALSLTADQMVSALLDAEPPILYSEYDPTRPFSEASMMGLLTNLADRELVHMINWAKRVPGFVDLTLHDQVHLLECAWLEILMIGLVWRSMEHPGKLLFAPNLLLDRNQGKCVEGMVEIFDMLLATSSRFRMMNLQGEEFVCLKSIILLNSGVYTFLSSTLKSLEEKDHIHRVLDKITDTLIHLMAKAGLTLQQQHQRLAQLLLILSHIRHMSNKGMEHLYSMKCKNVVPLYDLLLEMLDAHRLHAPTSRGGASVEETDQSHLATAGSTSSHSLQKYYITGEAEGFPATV
Chain of Androgen receptor (Homo sapiens) (P10275 whole entry, looked up): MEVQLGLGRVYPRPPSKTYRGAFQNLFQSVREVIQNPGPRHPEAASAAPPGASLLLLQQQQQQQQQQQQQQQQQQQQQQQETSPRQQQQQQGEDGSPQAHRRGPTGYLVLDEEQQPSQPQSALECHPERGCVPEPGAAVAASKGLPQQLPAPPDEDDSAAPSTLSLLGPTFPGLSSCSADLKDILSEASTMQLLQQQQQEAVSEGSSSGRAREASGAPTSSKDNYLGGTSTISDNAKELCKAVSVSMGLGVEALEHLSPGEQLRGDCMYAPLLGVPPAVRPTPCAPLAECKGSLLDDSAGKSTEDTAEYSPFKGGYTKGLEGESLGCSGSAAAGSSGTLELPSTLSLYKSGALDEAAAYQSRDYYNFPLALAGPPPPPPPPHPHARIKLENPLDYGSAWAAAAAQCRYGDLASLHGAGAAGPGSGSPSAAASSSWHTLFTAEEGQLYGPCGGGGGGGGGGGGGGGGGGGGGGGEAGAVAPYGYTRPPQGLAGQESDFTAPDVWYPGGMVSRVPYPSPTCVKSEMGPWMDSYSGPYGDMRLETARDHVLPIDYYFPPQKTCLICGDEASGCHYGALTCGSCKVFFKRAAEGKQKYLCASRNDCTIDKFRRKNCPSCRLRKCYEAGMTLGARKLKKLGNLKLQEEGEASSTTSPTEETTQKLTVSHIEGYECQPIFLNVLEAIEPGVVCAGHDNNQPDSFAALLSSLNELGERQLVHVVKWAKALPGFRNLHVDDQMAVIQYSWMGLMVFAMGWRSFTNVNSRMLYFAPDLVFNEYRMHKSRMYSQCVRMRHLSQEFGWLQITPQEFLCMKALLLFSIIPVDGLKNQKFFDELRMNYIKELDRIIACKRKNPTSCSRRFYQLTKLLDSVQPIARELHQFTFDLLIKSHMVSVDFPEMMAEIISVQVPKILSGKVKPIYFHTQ

CCCCNc1ccc(C(=O)OCCOCCOCCOCCOCCOCCOCCOCCOCCOC)cc1
active: Potency [2] 8.41 µM
inactive: Potency [1] | Potency [3] | Potency [4] | Potency [5] | Potency [6] | Potency [7] | Potency [8] | Potency [9] | Potency [10] | Potency [11] | Potency [12] | Potency [13]

C[C@H](CCC(=O)O)[C@H]1CC[C@H]2[C@@H]3CC[C@@H]4C[C@H](O)CC[C@]4(C)[C@H]3C[C@H](O)[C@]12C
active: Potency [15] 48.7 µM
inactive: Potency [1] | Potency [2] | Potency [3] | Potency [4] | Potency [5] | outcome [14] | Potency [7] | Potency [11] | Potency [12] | Potency [16]

O=C(CS)Nc1ccccc1
inactive: Potency [1] | Potency [2] | PLD induction [3] 0.942% [at 7.66 µM] | Potency [4] | Potency [5] | Potency [6] | Potency [17] | outcome [14] | Potency [18] | Potency [7] | Potency [8] | Potency [9] | Potency [15] | Potency [10] | Potency [11] | Potency [12] | Potency [13] | Potency [16]

CC[N+](C)(CC)CCOC(=O)C(O)(c1ccccc1)C1CCCCC1 (centres undefined)
inactive: Potency [1] | Potency [2] | Potency [3] | Potency [4] | Potency [5] | Potency [6] | Potency [17] | outcome [14] | Potency [18] | Potency [9] | Potency [15] | Potency [10] | Potency [11] | Potency [12] | Potency [13]

CCOC(=O)C1=C[C@]2(CC)CCCN3CCc4c(n1c1ccccc41)[C@@H]32
active: Potency [15] 26.6 µM
inactive: Potency [1] | Potency [2] | Potency [3] | Potency [4] | Potency [5] | Potency [6] | Potency [17] | outcome [14] | Potency [9] | Potency [10] | Potency [11] | Potency [12] | Potency [13] | Potency [16]

CCC(=O)O[C@]1(C(=O)CCl)[C@@H](C)C[C@H]2[C@@H]3CCC4=CC(=O)C=C[C@]4(C)[C@@]3(F)[C@@H](O)C[C@@]21C
inactive: Potency [1] | Potency [2] | Potency [3] | Potency [4] | Potency [5] | Potency [6] | Potency [17] | outcome [14] | Potency [18] | Potency [7] | Potency [9] | Potency [10] | Potency [11] | Potency [12] | Potency [16]
active: Potency [8] 29.8 µM | Potency [19] 0.0007 µM

C[C@H]1C[C@H]2[C@@H]3CCC4=CC(=O)C=C[C@]4(C)[C@@]3(Cl)[C@@H](O)C[C@]2(C)[C@@]1(O)C(=O)CO
inactive: Potency [1] | Potency [2] | Potency [3] | Potency [4] | Potency [6] | Potency [17] | outcome [14] | Potency [18] | Potency [9] | Potency [10] | Potency [11] | Potency [12] | Potency [16]

CC(C)CC(=O)C1C(=O)c2ccccc2C1=O
active: Potency [20] 48.6 µM | Potency [18] 61.1 µM
inactive: Potency [1] | Potency [5] | Potency [6] | Potency [17] | Potency [7] | Potency [9] | Potency [19] | Potency [10] | Potency [11] | Potency [12]

Nc1c(CC(=O)O)cccc1C(=O)c1ccc(Br)cc1
inactive: Potency [1] | Potency [2] | Potency [3] | Potency [4] | Potency [5] | Potency [6] | Potency [17] | outcome [14] | Potency [18] | Potency [9] | Potency [15] | Potency [10] | Potency [11] | Potency [12] | Potency [13] | Potency [16]

COc1cccc(N(C)C(=S)Oc2ccc3c(c2)CCCC3)n1
inactive: Potency [1] | Potency [2] | Potency [3] | Potency [4] | Potency [5] | Potency [6] | Potency [17] | outcome [14] | Potency [7] | Potency [8] | Potency [9] | Potency [10] | Potency [11] | Potency [16]

O=C(O)C1(C(=O)Nc2ccc(Cl)cc2Cl)CC1
inactive: Potency [1] | Potency [20] | Potency [5] | Potency [6] | Potency [17] | Potency [18] | Potency [19] | Potency [11] | Potency [12] | Potency [13] | Potency [16]
active: Potency [4] 13.7 µM | Potency [15] 15.4 µM

CCCCC1=NC2(CCCC2)C(=O)N1Cc1ccc(-c2ccccc2-c2nn[nH]n2)cc1
inactive: Potency [1] | Potency [2] | Potency [3] | Potency [4] | Potency [5] | outcome [14] | Potency [18] | Potency [7] | Potency [8] | Potency [9] | Potency [15] | Potency [10] | Potency [11]
active: Potency [6] 4.22 µM | Potency [17] 6.68 µM

COc1ccc(C(=O)c2ccc(OC)cc2O)c(O)c1
inactive: Potency [19]

C[C@@H]1C[C@H]2[C@@H]3CCC4=CC(=O)C=C[C@]4(C)[C@@]3(F)[C@@H](O)C[C@]2(C)[C@@]1(O)C(=O)COC(=O)c1ccncc1
active: Potency [19] 0.0067 µM

CCCCc1ncc(/C=C(\Cc2cccs2)C(=O)O)n1Cc1ccc(C(=O)O)cc1
inactive: Potency [1] | Potency [3] | Potency [4] | Potency [5] | Potency [6] | Potency [17] | outcome [14] | Potency [18] | Potency [9] | Potency [15] | Potency [10] | Potency [12] | Potency [13] | Potency [16]

CCCCCCOC(=O)NC(=N)c1ccc(NCc2nc3cc(C(=O)N(CCC(=O)OCC)c4ccccn4)ccc3n2C)cc1
inactive: Potency [5] | outcome [14] | Potency [11] | Potency [12]
active: Potency [1] 26.6 µM | Potency [2] 23.7 µM | Potency [18] 1.19 µM | Potency [15] 11.9 µM | Potency [10] 11.9 µM | Potency [13] 29.8 µM | Potency [16] 26.6 µM
